In PubChem BioAssay (NCI):
About 83,000 compounds went through this panel and 20% of them were active in at least one assay; those are over-represented in the sample as a whole.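 Results are percent growth after 48 hours of single-concentration exposure. 100 means growth as in untreated cells, lower positive values show inhibition; negative values down to -100 show cell death.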 A number with no mark means an inactive call. Calls of active or inactive are those of the source. Rule for the calls: active = growth percent below 10; inactive = the rest.

What was measured:
Assay in all cases: NCI-60 one-dose screen, 48 h (100 = growth as untreated, 0 = no growth, -100 = all killed)
Details in all cases: 10 µM
DU-145 prostate = system: DU-145 prostate
K-562 leukemia = system: K-562 leukemia
MALME-3M melanoma = system: MALME-3M melanoma
MDA-MB-231 breast = system: MDA-MB-231 breast
RXF 393 renal = system: RXF 393 renal
SF-268 CNS = system: SF-268 CNS
SF-295 CNS = system: SF-295 CNS
SF-539 CNS = system: SF-539 CNS
UACC-257 melanoma = system: UACC-257 melanoma
M14 melanoma = system: M14 melanoma
HCT-15 colon = system: HCT-15 colon
HT29 colon = system: HT29 colon
SNB-75 CNS = system: SNB-75 CNS
SNB-19 CNS = system: SNB-19 CNS
U251 CNS = system: U251 CNS
PC-3 prostate = system: PC-3 prostate
SK-MEL-5 melanoma = system: SK-MEL-5 melanoma
UACC-62 melanoma = system: UACC-62 melanoma
LOX IMVI melanoma = system: LOX IMVI melanoma
SK-MEL-28 melanoma = system: SK-MEL-28 melanoma

Row | SMILES | growth (DU-145 prostate) | growth (K-562 leukemia) | growth (MALME-3M melanoma) | growth (MDA-MB-231 breast) | growth (RXF 393 renal) | growth (SF-268 CNS) | growth (SF-295 CNS) | growth (SF-539 CNS) | growth (UACC-257 melanoma) | growth (M14 melanoma) | growth (HCT-15 colon) | growth (HT29 colon) | growth (SNB-75 CNS) | growth (SNB-19 CNS) | growth (U251 CNS) | growth (PC-3 prostate) | growth (SK-MEL-5 melanoma) | growth (UACC-62 melanoma) | growth (LOX IMVI melanoma) | growth (SK-MEL-28 melanoma)
1 | COc1cccc2c1C(=O)c1c(O)c3c(c(O)c1C2=O)C[C@@](O)(C(=O)COC(=O)c1ccccc1)C[C@@H]3OC1CC(N)C(O)C(C)O1 (some centres undefined) | -87.6% (active) | -73.7% (active) | -88.4% (active) | -82% (active) | -80.3% (active) | -65.6% (active) | -91.2% (active) | -94.7% (active) | -91.3% (active) | -69.9% (active) | -72% (active) | -95.1% (active) | -84.3% (active) | -75.4% (active) | -95.4% (active) | -95.6% (active) | -97.2% (active) | -97% (active) | -87.1% (active) | -88.9% (active)
2 | O=C1/C(=C/c2ccc(O)cc2O)N=C2SCCCN12 | 104% | 92.5% | 101% | 104% | 102% | 96.9% | 96.3% | 93.7% | 102% | 100% | 97.3% | 93.9% | 96.2% | 97% | 99.2% | 100% | 99.7% | 97.4% | 102% | 98.4%
3 | CCCCC(CC#N)(CCC)CCC | 108% | 101% | 82.7% | 126% | 126% | 101% | 96.7% | 100% | 110% | 97.4% | 99% | 99% | 80.6% | 106% | 102% | 99.2% | 106% | 118% | 92.1% | 99.6%
4 | CCOC(=S)Sc1ccc([N+](=O)[O-])cc1[N+](=O)[O-] | 95.5% | 7.81% (active) | 84.1% | 88.4% | 108% | 104% | 99.2% | 26.2% | 79.2% | 36.2% | 82.8% | 0.214% (active) | 99.5% | 111% | 90.4% | 83.7% | 88.4% | 99% | 14.3% | 67.5%
5 | CC(=O)O[C@H]1CC[C@@]2(C)[C@@H](CC[C@@H]3[C@@H]2CC[C@]2(C)C=C(C=O)C[C@@H]32)C1 | 49.5% | 82.3% | 66.8% | 103% | 120% | 66.6% | 97.1% | 92.7% | 98.6% | 65.3% | 27.5% | 31.4% | 69.5% | 82.5% | 22.9% | 62.5% | 75.7% | 78.8% | -71% (active) | 70%
6 | CCOC(=O)c1c(C)n(-c2ccc(Cl)cc2)c2ccc(OC(=O)/C=C/c3ccccc3)cc12 | 91% | 25.4% | 72.9% | 63.4% | 73.7% | 94.1% | 79.4% | 92.7% | 84.2% | 83.1% | 60.8% | 66.1% | 66.6% | 89.7% | 83.2% | 67.7% | 79.1% | 68.1% |  | 81.9%
7 | N=C(N)c1ccc(-c2ccc(-c3ccccc3)s2)cc1F | -95.5% (active) | -70.8% (active) | -76.7% (active) | -82.3% (active) | -86.9% (active) | -84.6% (active) | -77.9% (active) | -97.3% (active) | -84.1% (active) | -93.1% (active) | -77.1% (active) | -89.8% (active) | -92.4% (active) | -75.9% (active) | -94.5% (active) | -88% (active) | -97% (active) | -93.1% (active) | -81.4% (active) | -96.2% (active)
8 | O=C(NC1CCN(Cc2ccccc2)CC1)c1cc(-c2ccncc2)nc2ccc(Cl)cc12 | 33.2% | 13.4% | 56.9% | 42.3% | 37.8% | 24.4% | 14.6% | 16.4% | -1.44% (active) | 16.1% | 24.2% | 19.9% | 68.7% | 24.8% | 7.4% (active) | 33.9% | 16% | 7.85% (active) | 15.3% | 46.5%
9 | COCCOC(=O)NC(=O)Nc1ccc(/C(=N/O)c2ccc(Cl)cc2)cc1 | 4.9% (active) | 6.7% (active) | 90% | 12.8% | -13.1% (active) | 43.2% | -8.84% (active) | 1.64% (active) | 71.6% | 3.73% (active) | 9.7% (active) | -20.5% (active) | 19.9% | 31.4% | 17.9% | 26.1% | -17.2% (active) | 15.7% |  | 69.1%
10 | CC(Oc1ccc(Cl)cc1)c1ccccc1 (centres undefined) | 107% | 101% | 80.1% | 105% | 103% | 104% | 96% | 102% | 98.9% | 101% | 112% | 106% | 97.3% | 99.7% | 102% | 93.4% | 100% | 97.6% |  | 106%
11 | Cc1nc2sccn2c1-c1csc(Nc2cccc(Cl)c2C)n1 | 78.7% | 16% | 58.9% | 65.4% | 67.8% | 80.1% | 37.8% | 63.8% | 34% | 50.8% | 46.4% | 31% | 77.5% | 77.1% | 60.8% | 53.1% | 16.5% | 53.3% |  | 59.7%
12 | O=[N+]([O-])c1ccc(-c2nc(Cl)c3c(n2)CCCC3)o1 | 31.4% | 73.2% | 41.4% | 109% | 93.8% | 88.5% | 115% | 94.6% | 82.5% | 71.3% | 15.9% | 53.5% | 69.9% | 91.1% | 78.6% | 89.4% | 47.3% | 86.9% |  | 98.4%
13 | Fc1ccc2[nH]c3c(NCCCN4CCOCC4)ncnc3c2c1 | 79.2% | 73.9% | 61.5% | 55.6% | 60.8% | 61.5% | 39% | 65% | 107% | 85.3% | 91.1% | 66.1% | -0.656% (active) | 91.7% | 41.1% | 83% | 92.2% | 92.3% | 69.1% | 104%
14 | CNCCCNCCCN1C(=O)c2ccc3c4c(ccc(c24)C1=O)C(=O)N(CCCNCc1ccccc1OC)C3=O | -91.5% (active) | 4.42% (active) | -89.7% (active) | 7.69% (active) | -11.5% (active) | 4.85% (active) | 25.3% | 24.3% | -80.7% (active) | 0.979% (active) | 28% | -23.4% (active) | 15.9% | 36.6% | 6.5% (active) | 1.85% (active) | -94.2% (active) | -42.2% (active) | -58.3% (active) | -48.2% (active)
15 | C/C=C\COc1cc(C)c(Cl)cc1Cl | 111% | 114% | 95.9% | 111% | 96.2% | 114% | 99% | 104% | 92% | 112% | 109% | 114% | 88.9% | 97.3% | 94.6% | 98.5% | 99.6% | 100% | 106% | 104%
16 | COc1ccc(-c2cc(/C=C3\C(=O)Nc4cc(Cl)ccc43)[nH]n2)cc1 | 26.4% | 13.3% | 29.2% | 54.5% | 9.94% (active) | 36.5% | 1.51% (active) | 4.51% (active) | 62.2% | 35% | 28.6% | 1.13% (active) | -27.5% (active) | 49% | 40.1% | 14% | 25.1% | 32.4% |  | 50.5%
